Usually inhibition stands for the drop in the measured response relative to a control, in per cent.

Among all 340,000 compounds or so, about 490 (0.14%) were called active. Many of the other results were omitted from the sample, so actives are more common in it than they were. Unmarked numbers belong to inactive results. No stated cut-off is given here; in the data, active means inhibition above about 12%; inconclusive means no clear call, values can overlap the other calls; inactive means below about 7.3%.

For the test, the target named is Kelch-like ECH-associated protein 1 (Homo sapiens) (UniProt Q14145). The test is described as follows: Keap1-Nrf2 protein-protein interaction inhibitors, primary screen, biochemical, fluorescence polarization, single point (AID 504523).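 Further: human Keap1 Kelch domain with fluorescein labeled Nrf2 9mer peptide probe; 0% = neutral control wells and 100% = peptide positive control; higher means more block of Keap1 binding to Nrf2 peptide.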 Conditions: Keap1 Kelch-Nrf2 peptide fluorescence polarization, 1536-well; at 9.4 µM; hits give high values.
Chain of Kelch-like ECH-associated protein 1 (Homo sapiens) (Q14145 whole entry, looked up, the tested form may be a part): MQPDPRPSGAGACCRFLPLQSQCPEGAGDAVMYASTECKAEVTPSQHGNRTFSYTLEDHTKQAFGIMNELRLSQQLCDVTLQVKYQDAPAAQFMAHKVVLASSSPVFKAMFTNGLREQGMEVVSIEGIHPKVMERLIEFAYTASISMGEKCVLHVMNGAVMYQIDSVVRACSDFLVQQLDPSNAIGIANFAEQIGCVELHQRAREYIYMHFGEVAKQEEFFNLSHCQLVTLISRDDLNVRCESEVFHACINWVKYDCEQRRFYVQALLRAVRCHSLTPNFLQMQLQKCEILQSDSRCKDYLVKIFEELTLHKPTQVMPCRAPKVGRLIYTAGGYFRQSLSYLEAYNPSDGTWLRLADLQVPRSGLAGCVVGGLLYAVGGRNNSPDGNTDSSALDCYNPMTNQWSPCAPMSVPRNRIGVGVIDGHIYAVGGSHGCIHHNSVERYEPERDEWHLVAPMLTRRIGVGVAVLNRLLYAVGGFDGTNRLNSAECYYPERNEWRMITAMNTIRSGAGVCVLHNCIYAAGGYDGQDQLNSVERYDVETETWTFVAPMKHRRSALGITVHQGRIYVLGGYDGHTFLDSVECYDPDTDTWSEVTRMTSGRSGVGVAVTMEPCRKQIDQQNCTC
Regarding `COc1ccc(OC)c2[nH]c(=O)c(CCNC(=O)C(=O)c3c[nH]c4ccccc34)cc12`, the inhibition is -5.41%.
As to `CCCc1nnc(NC(=O)CCC(=O)NC2CC2)s1`, the inhibition was -3.82%.
Consider `Nc1ccc2nc3c(=O)[nH]c(=S)[nH]c3nc2c1`, for which the inhibition was 39% (active).
Next, `COc1cc(NC(=O)c2ccccc2NS(=O)(=O)c2ccc(Cl)s2)cc(OC)c1`: -7.91%; `CCN1CCC(O)(/C=C/c2ccc(C)cc2)C(C(=O)/C=C/c2ccc(C)cc2)C1` (stereo not drawn): -56.9%.
Next, `COc1cccc(CN2CCNC(=O)C2CC(=O)N(C)CCc2ccccn2)c1` (stereo not drawn): -0.18%; `Cn1nc(-c2ccccc2)c(CSc2cccc(Cl)c2)c1Cl`: 1.6%.
For the compound `CCOC(=O)c1c(NC(=O)CSc2nnc(CNc3ccc(C)cc3C)o2)sc(C)c1C`, the inhibition is 3.69%.
Next, `COc1cc(OC)cc(C(=O)NCCCn2ccnc2)c1`: -6.37%; `CC(C)(C)N(Cc1ccccc1)C(=O)COC(=O)CCc1c[nH]c2ccccc12`: -5.52%.
Next, `CCN1CC=C2C(C#N)=C(N)C(C#N)(C#N)[C@H](c3ccoc3)[C@H]2C1`: 26.5% (active); `CCOc1ccc(S(=O)(=O)N2CCC(C(=O)OCc3ccc(OC)cc3)CC2)cc1`: -2.62%.
Next, `O=C(NCc1ccncc1)C(=O)NCc1ccco1`: -3.77%; `CN/C(=C\[N+](=O)[O-])NCCSCc1csc(CN(C)C)n1`: -2.6%; `CN1c2ccc([N+](=O)[O-])cc2C(C)(C)C12C=Cc1cc(C(=O)O)ccc1O2` (stereo not drawn): 4.39%.
`Cc1cccc(NS(=O)(=O)c2ccc(C)c(C(N)=O)c2)c1`: the inhibition was -6.17%.
`O=C1CC(C(F)(F)C(F)(F)C(F)(F)C(F)(F)F)=Nc2ccccc2N1`: the inhibition is -1.59%.
To `Cc1cc(C)n(-c2nnc(N3CCN(c4ccccc4)CC3)nn2)n1` belongs -3.51%; to `COc1ccccc1C(=O)NCCn1cc(SCC(=O)NCc2ccco2)c2ccccc21`, -4.2%; to `Cn1c(CCNS(=O)(=O)c2ccc(F)cc2)nnc1SCc1cccnc1`, -1.02%.
To `CN(CC(=O)Nc1ccc(C(N)=O)cc1)S(=O)(=O)c1ccc2c(c1)OCCO2` belongs -4.93%; to `S=c1nc2ccccc2c2nc(-c3cccnc3)[nH]n12`, -0.541%.
To `O=C1C(=O)N(CCN2CCOCC2)C(c2ccccn2)/C1=C(/O)c1ccc(Cl)cc1` (stereo not drawn) belongs -6.66%.
Take `COc1ccc(S(=O)(=O)Nc2ccccc2C(=O)N2CCCC2)cc1C`: the inhibition is -0.35%.
To `CC1(C)CC(=O)C(N=Nc2c(F)cccc2F)=C(O)C1` belongs 37.8% (active); to `CCOC(=O)C1(Cc2ccccc2C)CCCN(S(C)(=O)=O)C1` (stereo not drawn), -4.08%; to `CN(Cc1nc2ccccc2c(=O)[nH]1)Cc1cc(=O)oc2ccc3ccccc3c12`, -4.19%.
`O=C1CC(Cc2ccc(Cl)cc2)C(=O)N1c1cc(Cl)ccn1` (stereo not drawn): the inhibition is 40.7% (active).
Take `OC1CSc2nc3ccccc3n2C1` (stereo not drawn): the inhibition is 1.42%.
For `c1ccc(-c2cn3c(n2)CCc2ccc4cccnc4c2-3)cc1`, the inhibition was 0.967%.
Consider `O=C(Nc1cccc2c1N(C(=O)c1ccco1)CCC2)c1ccco1`, for which the inhibition is 0.867%.
To `CN1CCOC1c1ccc(C2OCCN2C)cc1` (stereo not drawn) belongs 1.77%; to `O=C(CCc1ccccc1)NNC(=O)COc1ccc(Cl)cc1`, -4.48%.
Next, `O=C(C1=C[C@H](c2coc3ccccc3c2=O)C[C@H](OCc2ccc(CO)cc2)O1)N1CCN(Cc2ccccc2)CC1`: -4.23%; `COC(=O)C[n+]1cccc2ccccc21`: 36.4% (active); `CCOC(=O)CC(NC(=O)C1c2ccccc2Oc2ccccc21)c1ccc(C)cc1` (stereo not drawn): -0.485%.
For `Cc1ccc(CC2CC(=O)N(c3nc(C)cc(C)n3)C2=O)cc1` (stereo not drawn), the inhibition was 1.11%.
In the case of `Cc1nonc1C1CCCN1Cc1nc(-c2ccc(F)cc2F)oc1C` (stereo not drawn), the inhibition is -5.07%.
Next, `COC(=O)c1ccc(COC(=O)c2c(C)nn(Cc3ccccc3Cl)c2Cl)o1`: 5.7%.
For `COC1=CC(=O)OC(C)(c2ccccc2)C1` (stereo not drawn), the inhibition was 1.18%.
Next, `CC(C)C[C@H](NC(=O)C1CCC(CNC(=O)[C@@H]2CCCN2C(=O)OC(C)(C)C)CC1)C(=O)O` (stereo partly drawn): 0.427%; `Cc1ccc2nc(NC(=O)C3CSC4(C)CCC(=O)N34)sc2c1` (stereo not drawn): -0.772%; `C/C(=N/NC(=S)Nc1ccccc1)c1ccc2c(c1)OCO2`: -4.81%.
Take `CCCCN(C(=O)C(CCSC)N1C(=O)c2ccccc2C1=O)c1c(N)n(CCC)c(=O)[nH]c1=O` (stereo not drawn): the inhibition is -8.81%.
To `C=CCOC(=O)N1CCC2CC1c1cc(-c3ccc(OC)cc3)ccc12` (stereo not drawn) belongs -0.448%; to `CCCc1nc(-c2cc3cc(C)ccc3[nH]c2=O)no1`, 0.406%.
To `CC(Sc1nnc(C2CC2)n1C1CC1)C(=O)Nc1ccc(C(N)=O)cc1` (stereo not drawn) belongs -1.4%.
To `CC(=O)NS(=O)(=O)c1ccc2c(c1)Cc1cc(S(=O)(=O)NC(C)=O)ccc1-2` belongs -4.15%; to `O=C(NNc1c2ccccc2nc2ccccc12)c1cc2ccccc2cc1O`, -0.162%; to `COc1cc(NS(=O)(=O)c2ccc(NC(=O)CN3C(=O)c4ccccc4C3=O)cc2)ncn1`, -2.44%.
In the case of `CCN(CC)CC(=O)Nc1nn(-c2ccccc2)nc1C(N)=O`, the inhibition was -0.843%.
On to `Cc1ccc(-n2ncc(C(=O)NC3CC3)c2C2CCN(C(=O)OC(C)(C)C)CC2)c(C)c1`, for which the inhibition is -3.33%.
As for `Cc1ccnc(NC(=O)C2CCN(S(=O)(=O)c3c(C)c(C)cc(C)c3C)CC2)c1`, the inhibition was -1.09%.

Values taken from PubChem BioAssay AID504523 (Broad Institute, 2011).
